# Measured values published in ChEMBL document CHEMBL4513146, “CO-ADD screening of Karazin Kharkiv National University (Ukraine) compounds”.
# Entries with a potency or affinity are not part of this list.
# Experiments:
# Klebsiella pneumoniae = settings: Concentration 32 ug.mL-1;; ASSAY_TEST Inhibition of Bacterial Growth; detection method Absorption (OD600); MEDIA CAMHB; plate type 384well; NBS; CORNING #3640; time 18 hr
# Candida albicans = settings: Concentration 32 ug.mL-1; ASSAY_TEST Inhibition of Fungal Growth; detection method Absorption (OD530)
# Cryptococcus neoformans = settings: Concentration 32 ug.mL-1; ASSAY_TEST Inhibition of Fungal Growth; detection method Resazurin; Absorption (OD600-OD570); plate type 384well; NBS; CORNING #3640
Compound,Inhibition (Klebsiella pneumoniae),Inhibition (Candida albicans),Inhibition (Cryptococcus neoformans)
COC(=O)c1ccc(NC(=O)Cn2nc3c(Oc4cccc(OC)c4)nccn3c2=O)cc1,5.51%,12.96%,-6.09%
COC(=O)c1ccc(NC(=O)Cn2nc3c4cc(-c5ccc(Cl)cc5)nn4ccn3c2=O)cc1,10.1%,2.64%,-4.53%
NC(=O)CSc1nnc2c(=O)n(-c3ccccc3)ccn12,15.37%,2.06%,-20.31%
Cc1cccc(NC(=O)CSc2nnc3c(=O)n(-c4ccccc4)ccn23)c1,3.26%,1.31%,-14.94%
O=C(Cn1nc2ccc(-c3ccc(Cl)cc3)nn2c1=O)N1CCN(c2ccccc2F)CC1,1.3%,2.81%,-11.05%
CCc1ccc(N(Cc2ccc(C)cc2)S(=O)(=O)c2cccn3c(CC)nnc23)cc1,2.26%,5.38%,-7.79%
CCOc1ccc(-n2ccn3c(SCC(=O)Nc4ccc5c(c4)OCCO5)nnc3c2=O)cc1,3.14%,6.39%,-10.75%
CSc1ccc(CNC(=O)Cn2nc3c(N4CCN(c5ccccc5)CC4)nccn3c2=O)cc1,15.47%,1.95%,-6.85%
CC(C)Cn1c(=O)c2ccc(C(=O)NC3CCCC3)cc2n2c(=O)n(CC(=O)NC3CCCCC3)nc12,4.14%,-1.41%,-14.36%
CCc1nnc2c(SCC(=O)NCc3ccccc3Cl)nc3ccccc3n12,8.04%,1.39%,-17.43%
COc1cccc(-n2ccn3c(SCC(=O)NCc4ccc(Cl)cc4)nnc3c2=O)c1,6.58%,0.82%,-6.96%
CCOC(=O)c1ccccc1NC(=O)Cn1nc2c(Oc3ccc(C)cc3)nccn2c1=O,-8.56%,4.6%,-10.52%
N#CCSc1nnc2c(=O)n(-c3ccccc3)ccn12,18.13%,2.9%,-7.27%
CCc1nnc2c(SCC(=O)Nc3ccccc3Br)nc3ccccc3n12,11.72%,2.39%,-22.99%
CSc1cccc(NC(=O)Cn2c(=O)c3nnc(C(C)C)n3c3ccccc32)c1,10.43%,3.45%,-18.2%
Cc1ccc(CN(c2ccccc2)S(=O)(=O)c2ccc3nncn3c2)cc1,-1.94%,-3.84%,-7.34%
CCCCNC(=O)Cn1nc2n(Cc3ccco3)c(=O)c3sccc3n2c1=O,5.33%,0.44%,-11.54%
Cc1ccc(C)c(NC(=O)Cn2nc3n(C)c(=O)c4c(c(-c5ccccc5)cn4C)n3c2=O)c1,-7.88%,1.95%,-9.34%
COc1ccc(-c2cc3c4nn(CC(=O)Nc5cccc(C(C)=O)c5)c(=O)n4ccn3n2)cc1,3.99%,4.25%,-13.63%
Cn1c(=O)c2ccc(C(=O)NC3CCCC3)cc2n2c(SCc3c(F)cccc3Cl)nnc12,14.92%,3.13%,-23.81%
Cc1cc(C)cc(NC(=O)Cn2nc3c(N4CCCC4)nccn3c2=O)c1,18.22%,0.29%,-23.65%
Cc1ccc(Cl)cc1NC(=O)CSc1nc2ccccc2n2c(C(C)C)nnc12,7.66%,11.96%,-19.47%
Cc1ccc(C)c(NC(=O)Cn2nc3ccc(-c4ccc(C)c(C)c4)nn3c2=O)c1,-9.48%,0.94%,-3.49%
CC(C)(C)Sc1ccc2nn(CC(=O)NCc3ccc(Cl)cc3)c(=O)n2n1,10.39%,0.88%,-9.66%
COc1ccccc1CNC(=O)Cn1nc2c(N3CCCCCC3)nccn2c1=O,8.05%,3.98%,-7.24%
COc1ccc(NC(=O)Cn2nc3ccc(SC(C)C)nn3c2=O)cc1OC,9.91%,1.32%,-1.1%
COc1ccc(-c2cc3c4nn(CC(=O)N5CCCc6ccccc65)c(=O)n4ccn3n2)cc1,10.34%,3.82%,-13.79%
Cc1cc(C)cc(N(Cc2ccc(Cl)cc2)S(=O)(=O)c2cccn3c(C)nnc23)c1,4.19%,0.27%,-8.23%
